Source: PubChem BioAssay (National Center for Advancing Translational Sciences (NCATS))
Only some compounds are listed: those with a hit (about 3% of all), similar ones and a draw of the others.
SNCA expr inhib = inhibitors of alpha-synuclein (SNCA) gene expression | actives 0.17% (n = 140,000) | AID 1671194 | HEK-293 SNCA-luciferase knock-in, luminescence, 24 h | Potency, µM (highest dose often 57.2 µM), for the others: at the top dose activity change, negative = inhibition, usual class: inhibitors;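 further: potency means the concentration at half of the fitted maximal effect; plate controls were DMSO cells for no effect and cell-free wells for full effect; nearly all actives have a fitted effect of over 45% in size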
SNCA viab count = cell viability loss counter-screen. HEK-293-SNCA-luc viability, GF-AFC fluorescence, 24 h. Potency, µM (series often up to 57.1 µM), for the others: at the top dose activity change, negative = cytotoxicity, most hits filed as cytotoxic. actives 0.12% (n = 150,000);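 further: potency means the concentration at half of the fitted maximal effect; 0% = DMSO-treated cells and -100% = medium-only wells without cells; nearly all actives have a fitted effect of over 30% in size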
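HEK-293-SNCA-luc cells (1500/well) plated 24 h, then exposed 24 h to a dilution series; GF-AFC added 30 min at 37C, fluorescence 405/540 nm; normalised to medium-only and DMSO wells, Hill fit.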
KDM5B inhibitor = inhibitors of human KDM5B histone demethylase; KDM5B demethylase, FDH-coupled NADH fluorescence (FDH is formaldehyde dehydrogenase); Potency, µM (doses to about 57.7 µM), actives largely listed as inhibitors; actives 2.6% (n = 220,000); further: potency means the concentration at half of the fitted maximal effect; 0% is about no effect; nearly all actives have a fitted effect of over 70% in size
Target sequence (Q9UGL1 whole entry, looked up): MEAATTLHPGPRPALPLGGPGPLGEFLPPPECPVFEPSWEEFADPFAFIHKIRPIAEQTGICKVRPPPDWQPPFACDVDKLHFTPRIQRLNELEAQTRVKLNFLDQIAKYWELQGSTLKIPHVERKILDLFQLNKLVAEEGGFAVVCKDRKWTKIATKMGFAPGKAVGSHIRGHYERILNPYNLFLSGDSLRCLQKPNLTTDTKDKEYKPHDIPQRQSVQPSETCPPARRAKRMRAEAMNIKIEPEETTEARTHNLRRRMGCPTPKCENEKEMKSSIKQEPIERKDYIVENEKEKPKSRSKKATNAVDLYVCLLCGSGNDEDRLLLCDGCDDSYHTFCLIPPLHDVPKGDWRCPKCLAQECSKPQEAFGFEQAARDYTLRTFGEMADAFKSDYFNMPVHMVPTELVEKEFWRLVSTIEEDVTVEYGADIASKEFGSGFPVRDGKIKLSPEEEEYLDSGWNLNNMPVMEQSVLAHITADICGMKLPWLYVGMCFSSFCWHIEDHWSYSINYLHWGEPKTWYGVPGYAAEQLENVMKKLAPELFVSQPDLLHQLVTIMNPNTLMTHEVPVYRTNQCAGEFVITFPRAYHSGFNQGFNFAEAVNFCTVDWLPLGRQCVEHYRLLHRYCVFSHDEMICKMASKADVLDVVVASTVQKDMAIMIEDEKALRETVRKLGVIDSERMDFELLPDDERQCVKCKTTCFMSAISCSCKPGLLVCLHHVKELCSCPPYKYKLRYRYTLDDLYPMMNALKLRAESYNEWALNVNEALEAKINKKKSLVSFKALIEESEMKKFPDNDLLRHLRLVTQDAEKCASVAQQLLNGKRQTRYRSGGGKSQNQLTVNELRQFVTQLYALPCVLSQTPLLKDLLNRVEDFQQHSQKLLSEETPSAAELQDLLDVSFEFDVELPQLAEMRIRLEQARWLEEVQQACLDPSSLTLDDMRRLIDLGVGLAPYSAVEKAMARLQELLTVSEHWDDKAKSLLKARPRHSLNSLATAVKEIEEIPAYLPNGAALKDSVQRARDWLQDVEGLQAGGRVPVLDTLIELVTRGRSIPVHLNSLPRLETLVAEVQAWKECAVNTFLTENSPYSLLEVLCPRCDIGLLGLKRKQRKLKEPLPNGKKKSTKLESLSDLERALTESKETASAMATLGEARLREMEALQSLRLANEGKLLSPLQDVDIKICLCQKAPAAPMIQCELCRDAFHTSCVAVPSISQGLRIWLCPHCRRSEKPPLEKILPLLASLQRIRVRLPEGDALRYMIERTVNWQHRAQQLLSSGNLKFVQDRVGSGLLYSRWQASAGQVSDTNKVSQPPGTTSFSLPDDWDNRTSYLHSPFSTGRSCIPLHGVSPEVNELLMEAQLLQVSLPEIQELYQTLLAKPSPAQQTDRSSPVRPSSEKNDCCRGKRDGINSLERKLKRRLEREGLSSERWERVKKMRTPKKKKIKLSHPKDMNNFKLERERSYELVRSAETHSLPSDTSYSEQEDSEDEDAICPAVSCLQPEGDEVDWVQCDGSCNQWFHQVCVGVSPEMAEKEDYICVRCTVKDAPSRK
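Coupled FDH/NAD⁺ fluorescence readout. KDM5BΔAP 200 nM final; compound titration, 10 min RT preincubation; substrate mix 12.5 µM H3K4me3, 25 µM 2-OG, 50 µM Fe(II), 100 µM ascorbate, 0.25 mM NAD⁺, 0.25 U/mL FDH; ΔRFU over 30 min.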
IP6K1 inh = blocks human inositol hexakisphosphate kinase 1 | activity change, % (series mostly up to about 58 µM) | Q92551 | actives 0.81% (n = 140,000) | AID 1645851 | IP6K1 kinase, ADP-Glo luminescence, 2 h; stronger effect = lower value; in the data active means activity change below about -25%; further: on the % scale 0 is the no-effect control and ±100 the full control effect
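ADP-Glo luminescence measures ADP made by human IP6K1 during a 2 h RT reaction with ATP/IP6 (mix at 1.3 mM/130 uM); top library doses 57.5 and 19.1 uM final.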
IP6K1 conf = confirmation of human IP6K1 inhibitors. shares compounds with IP6K1 inh. recombinant IP6K1 kinase, ADP-Glo luminescence, 2 h. Potency, µM (top dose mostly 49 µM), inactives show at the highest dose activity change, negative = inhibition, actives largely listed as inhibitors. actives 13% (n = 1,200); further: potency means the concentration at half of the fitted maximal effect; on the % scale 0 is the no-effect control and ±100 the full control effect; nearly all actives have a fitted effect of over 65% in size
* hit, by the source's call; i = inactive; ? = inconclusive; . = no result shown; [ ] = another dose, or the depositor's remark. Unless noted, the call rests on the fitted dose curve; in most records, active means well fitted curve in the direction sought with a large enough effect; inconclusive means small, poorly fitted or top-dose-only effect, or another doubt; inactive means no such curve, though single readings can be large; an effect the other way counts as inactive or inconclusive.

SMILES	SNCA expr inhib	SNCA viab count	KDM5B inhibitor	IP6K1 inh	IP6K1 conf
CCOc1ccccc1N1CC(c2nc3ccccc3n2CCCOc2ccc(OC)cc2)CC1=O (stereo not given)	0%	3%	i	-27*	6%
CCOC(=O)c1ccc(NC(=O)CC2C(=O)N(c3ccccc3)C(=O)N2Cc2ccc(C)cc2)cc1 (stereo not given)	?	-18%	i	-40*	?
O=C(CCc1ccccc1)N1CCC2(CC1)CC(N(Cc1ccccc1)C1CC1)CCO2 (stereo not given)	-9%	2%	i	-27*	-14%
CCOc1ccccc1NC(=O)n1ncc2cc(Cl)ccc21	155%	1%	i	-37*	-6%
Cn1nnnc1Sc1ncnc2scc(-c3ccc(Br)cc3)c12	.	.	.	.	-9%
O=C(CSc1nccn1-c1cccc(C(F)(F)F)c1)Nc1ccc2c(c1)OCO2	.	.	i	.	.
CSc1ccc(CCNC(=O)Cn2nc(C)n3c(cc4sccc43)c2=O)cc1	2%	7%	i	-80*	-2%
O=C(NCC1CC1)c1nc2c(o1)CCN(Cc1ccc3[nH]ccc3c1)CC2	15%[87.6 µM]	0%[87.6 µM]	i	20	.
CCOC(=O)c1ccc(NC(=O)CC2C(=O)N(c3ccc(F)cc3)C(=O)N2Cc2ccc(C)cc2)cc1 (stereo not given)	?	-19%	i	-29*	?
NC(=O)c1ccc(Nc2cnc3ccc(-c4ccccc4)nn23)cc1	61%[87.6 µM]	9%[87.6 µM]	i	-29*	-22%
Cc1ccc(-c2ccc3nnc(CNC(=O)c4cccc5[nH]ccc45)n3n2)cc1	-2%	?	i	-11	.
Cc1ccc(NC(=O)C(NS(=O)(=O)c2ccc3c(c2)CCC(=O)N3)c2ccccc2)cc1C (stereo not given)	65%	-4%	?	-32*	-4%
COc1ccc(N2CCN(CC(O)COc3c(OC)cccc3OC)CC2)cc1 (stereo not given)	51%	7%	?	-46*	-15%
O=C(c1ccc2c(c1)OCO2)N1CCC2(CC1)C(=O)Nc1ccccc12	-9%	-5%	i	-33*	?
CN(C)c1ccc(-c2cc(-c3ccc(=O)[nH]c3)c3cncn3c2)cc1	26%[87.6 µM]	-19%[87.6 µM]	?	0	-14%
c1ccc(-c2nnc3ccc(NC4CCCCC4)nn23)nc1	10%[87.6 µM]	-1%[87.6 µM]	?	-13	.
O=C1NC(=O)/C(=C/c2ccc(-c3ccc(F)cc3O)o2)S1	21%	-8%	.	.	2.6µM*
CN1CCOc2c(C(=O)NCc3cccnc3)cc(-c3ccccc3F)cc21	-9%[87.6 µM]	?	25µM*	-29*	-17%
O=c1c2cc(-c3cccs3)nn2ccn1CC(O)c1ccccc1 (stereo not given)	115%	-1%	?	-6	.
COc1ccc(C2=C(C)C(=O)N(Cc3ccc(C(=O)Nc4ccc(F)cc4C)cc3)S2(=O)=O)cc1	?	-2%	?	-30*	-1%
Nc1nc(Nc2ccc(S(N)(=O)=O)cc2)nn1C(=O)c1c(F)cccc1F	?	?	.	-35*	?
COC(=O)c1c(SC)nc2ccccc2c1OCc1ccccc1Cl	-13%	-1%	i	-26*	-7%
CC[C@@H]1C(=O)N(C)c2cnc(Nc3ccc(C(=O)NC4CCN(C)CC4)cc3OC)nc2N1C1CCCC1	-4%	?	.	.	18%
COc1cccc(C2CNC(=O)c3nc(Cn4nc(C)c(C)c4C)[nH]c3C2)c1 (stereo not given)	11%	-3%	i	-2	.
CCCCNC(=O)C1CCN(c2nc3ccccc3nc2C(F)(F)F)CC1	6%	10%	i	-29*	2%
SMILES	SNCA expr inhib	SNCA viab count	KDM5B inhibitor	IP6K1 inh	IP6K1 conf
CC(C)NC(=O)C1CCN(c2nc3ccccc3nc2C(F)(F)F)CC1	17%	-3%	i	-35*	23%
N#Cc1cnc(N2CC3CCC(C2)N3CC(F)(F)F)s1	8%[87.6 µM]	4%[87.6 µM]	i	-3	.
O=S1(=O)c2cccnc2OC(COc2ccccc2)CN1Cc1cccs1 (stereo not given)	-3%[25.6 µM]	-2%[23.9 µM]	.	9	.
O=C1NCCN2CC3(CCN(C(=O)Nc4ccccc4)CC3)CC12 (stereo not given)	-6%	-7%	?	5	.
O=C(O)CCc1ccc(-c2ccccc2)n1-c1ccc(C(=O)O)cc1	12%	7%	?	-27*	-12%
Cc1cccc(NC(=O)c2cc(-c3ccc[nH]3)n[nH]2)c1	47%	6%	?	-9	?
Cc1cccc(NC(=O)CSc2cn(CC(=O)N3CCCCCC3)c3ccccc23)c1	?	-21%	i	-41*	-4%
COc1ccc(C(=O)N(Cc2cc(OC)c(OC)c(OC)c2)CC2CCCO2)cc1 (stereo not given)	25%	?	?	-25*	5%
Cc1ccc(C(=O)Nc2ccc3oc(-c4cccnc4)nc3c2)c(Cl)c1	20%	-1%	?	-30*	?
COCCNc1ncccc1-c1noc([C@@H]2CCCN2Cc2cccc(C#N)c2)n1	-17%[87.6 µM]	-8%[87.6 µM]	?	11	.
c1cc(OCCN2CCCCC2)cc(-c2n[nH]c3ccc(-c4ncn[nH]4)cc23)c1	-2%	-19%	.	-47*	?
COc1ccc(CCC(=O)N2CCCCCC2CN2CCC(C)CC2)cc1 (stereo not given)	-10%	?	.	-12	.
Cc1nn(CC(=O)NCc2ccc(Cl)cc2)c(=O)c2cc3sccc3n12	4%	7%	i	-9	.
CCOc1ccc(C2C(C(=O)OC)=C(C)NC3=C2C(=O)c2ccccc23)cc1OC (stereo not given)	39%	?	?	-27*	?
CN1CC2(CCN(C(=O)c3ccccc3-c3nn[nH]n3)CC2)CC1C(=O)O (stereo not given)	9%	2%	i	-38*	-14%
O=C(NCCn1ccn2nc(-c3ccc(F)cc3)cc2c1=O)c1ccc(F)cc1	3%	5%	?	4	.
CC(C)c1nc(N2CCOCC2)ncc1C(=O)O	17%	12%	?	-15	.
CN1CCCC2(C1)CN(C)c1ccc(C(=O)Nc3ccccc3)cc12 (stereo not given)	34%[87.6 µM]	2%[87.6 µM]	?	5	.
COc1ccccc1-c1ccc(C(=O)N2CCC(NC(=O)Cc3ccccn3)CC2)cc1	16%	1%[12.5 µM]	.	1	.
Cc1cc(N2CCOCC2)ccc1Nc1nc(NC2CCCCC2)c2[nH]cnc2n1	.	-27%	.	-47*	2.1µM*
O=C(NCc1ccc(-c2ncon2)cc1)[C@H]1CCC[C@@H](O)C1	5%	-7%	i	16	.
C=CC(=O)Nc1cc(Nc2ncc(Cl)c(-c3c[nH]c4ccccc34)n2)c(OC)cc1N(C)CCN(C)C	.	?	.	-26*	?
O=C(NCC(=O)N1CCC(c2ccccc2)CC1)c1cccc(-c2ccc(C(F)(F)F)cc2)c1	-19%	-1%[12.5 µM]	.	-4	.
Cc1ccc(-c2cc3c(=O)n(CCNC(=O)c4ccoc4)ccn3n2)cc1C	27%	-19%	?	-10	.
CCOCCCNC(=O)c1ccc2c(c1)NC(=O)C(CS(=O)(=O)Cc1ccc(F)cc1Cl)N2 (stereo not given)	4%	5%	?	-43*	9%
CC(=O)c1cccc(NC(=O)Cn2ccn3nc(-c4ccc(F)cc4)c(CO)c3c2=O)c1	?	-28%	i	-30*	-13%
